The assay can be described thus: cell-free HIV fusion peptide-binding blockers – biochemical, uHTS, fluorescence dequenching, primary screen (AID 1986). Particulars: 30 min, stronger effect = higher value.
Where [1] appears, read: measured here: repeat confirmation average inhibition, at 18.6 µM.

Where “and” joins values, the source holds several entries; their conditions need not be identical. Identical values can stand only once. Screen size: about 290,000 compounds; about 890 (0.31%) were called active. Cut-off read from the data, not from the text of the source: active = inhibition mostly above about 52% (no sharp cut-off); inactive = mostly below about 76%. The sample as a whole holds a higher share of actives than the screen did. Where a structure was tested more than once in an assay, its records may differ in their call.

In general, inhibition refers to the drop in the measured response relative to a control, in per cent.

For the molecule `Cn1cccc1/C=C1\SC(=S)N(NC(=O)c2ccccc2Cl)C1=O`, the inhibition (at 20 µM) is 22.1% (inactive).
As for `Nn1c(SCc2cccc(Br)c2)nnc1-c1cccnc1`, the inhibition (at 20 µM) is -2% (inactive).
On to `Clc1ccccc1OCCn1nnc2ccccc21`, for which the inhibition (at 20 µM) is -2% (inactive).
Take `CCOc1cccc(C(=O)Nc2cccc(C(C)=O)c2)c1`: under “at 20 µM”, the inhibition is -0.2% (inactive).
Regarding `COC(=O)Cn1cc(/C=C/c2cc[n+](C)cc2)c2ccccc21`, the inhibition was 115% (active) (at 20 µM) and 96.1% under setting [1].
In the case of `Cc1c(OCC(=O)OC(C)(C)C)ccc2c3c(c(=O)oc12)CCC3`, for the setting “at 20 µM”, the inhibition is 1.6% (inactive).
As to `COc1cc(/C=C2\SC(c3ccc(C)cc3)=NC2=O)ccc1O`, the inhibition (at 20 µM) is 36.7% (inactive).
As for `CCN=C1S/C(=C\c2ccc(-c3cccc(C(=O)O)c3)o2)C(=O)N1CC`, the inhibition (at 20 µM) was 42% (inactive).
Take `O=C1/C(=C/c2cccnc2)Sc2ccccc21`: the inhibition (at 20 µM) is 9.2% (inactive).
`CCCCCn1c(=O)[nH]c2cc(C(=O)NCCN3CCCCC3C)ccc2c1=O` (stereo not given): under “at 20 µM”, the inhibition was 0.7% (inactive).
Take `Cc1c(C)n(Cc2ccc(F)cc2)c2ccc(C(=O)NCCN3CCOCC3)cc12`: for the setting “at 20 µM”, the inhibition was -1.7% (inactive).
As to `CCN1CCN(c2cc(N3CCN(C(=O)c4ccco4)CC3)c3c4c(onc24)-c2ccccc2C3=O)CC1`, the inhibition (at 20 µM) is 10.6% (inactive).
For the molecule `Cc1ccc(OCc2cc(C(=O)N(C)CC3CCOCC3)no2)cc1C`, the inhibition (at 20 µM) was -2% (inactive).
Consider `c1ccc(Oc2ccc(-n3cnnn3)cc2)cc1`, for which, where the note is “at 20 µM”, the inhibition was -0.6% (inactive).
The same measure, in the same setting: as for `CC(C)[C@@H]1NC(=O)N(c2ccc(Oc3ccccc3)cc2)C1=O`, the figure is -2.5% (inactive).
Consider `CCN(CC)S(=O)(=O)c1ccc2c(c1)nc(SCC(N)=O)n2-c1ccc(OC)cc1`, for which the inhibition (at 20 µM) was -1.3% (inactive).
On to `Cc1cc(/C=C2\SC(=S)N(Cc3ccco3)C2=O)c(C)n1-c1cccnc1`, for which the inhibition (at 20 µM) was 53.6% (active) and the inhibition under setting [1] was 94.4%.
Take `Cn1nc(CC(=O)Nc2cccnc2N2CCOCC2)c2ccccc2c1=O`: the inhibition (at 20 µM) was 0.1% (inactive).
Regarding `COc1cc(C(=O)Oc2cc(C)[nH]c(=O)c2[N+](=O)[O-])cc(OC)c1OC`, for the setting “at 20 µM”, the inhibition is 0.4% (inactive).
Still for that read-out and setting: the same measure for `O=C(CN1c2ccccc2Sc2ccccc21)N/N=C/c1ccc(Cl)cc1`: -1% (inactive); for `CC(C)CC(C(=O)Nc1oc(-c2ccco2)c(-c2ccco2)c1C#N)N1C(=O)c2ccccc2C1=O` (stereo not given): -0.7% (inactive).
As for `Cc1csc(N/N=C/c2ccc(O)c([N+](=O)[O-])c2)n1`, the inhibition (at 20 µM) was 0% (inactive).
Regarding `COc1ccccc1CNC(=O)C1CCC(CNS(=O)(=O)c2ccc(F)cc2)CC1` (stereo not given), the inhibition (at 20 µM) is -1% (inactive).
As for `CC(C)(C)c1ccc(/C=C2\Oc3c(ccc(O)c3CN3CCN(CCO)CC3)C2=O)cc1`, the inhibition (at 20 µM) was 17.8% (inactive).
Take `CCCN1CCc2c(sc(NC(=S)NC(=O)c3ccccc3)c2C#N)C1`: the inhibition (at 20 µM) is 78.4% (active).
Consider `O=C(Nc1cccc(OCC(=O)N2CCOCC2)c1)c1ccc(C(F)(F)F)cc1`, for which the inhibition (at 20 µM) is 1.4% (inactive).
For the molecule `COC(=O)c1ccc(COc2ccc(/C=N/Nc3cccc(C(=O)O)c3)cc2)cc1`, the inhibition (at 20 µM) was 58.9% (active).
Still for that read-out and setting: as for `C[C@H](NC(=O)c1nc[nH]c1C(=O)NC(c1ccccc1)c1ccccc1)C(=O)OCc1ccccc1`, the figure is 2.7% (inactive); as for `CCOC(=O)c1ccc2c(c1)C1C=CCC1C(C(=O)OCC)N2` (stereo not given), 19.8% (inactive).
`CC(C)CNC(=O)c1cccc(NC(=O)c2ccco2)c1`: the inhibition (at 20 µM) was -0.6% (inactive).
As to `O=C(O)CCCCCN1C(=O)/C(=C\c2ccncc2)SC1=S`, the inhibition (at 20 µM) is 6.4% (inactive).
For `CCSC1=N/C(=C\c2ccc3c(c2)OCO3)C(=O)S1`, under “at 20 µM”, the inhibition is 9.4% (inactive).
Regarding `Cc1ccc(N/C=C2\CCCCC2=O)nc1`, the inhibition (at 20 µM) was 0.7% (inactive).
Turning to `O=[N+]([O-])c1ccc(N=Nc2c(O)[nH]c3ccc(F)cc23)cc1`, the inhibition (at 20 µM) is 6.3% (inactive).
Take `CCc1nnc(SCC(=O)N2CCCC(N3CCN(c4ccccc4C)CC3)C2)o1` (stereo not given): the inhibition (at 20 µM) is -0.2% (inactive).
As to `O=C(N/N=C/c1cccc([N+](=O)[O-])c1)c1ccc2nc[nH]c2c1`, the inhibition (at 20 µM) is -2.3% (inactive).
With `COc1ccc(OC)c(CCNC(=O)c2ccc3c(c2)N(Cc2ccc(F)cc2)CCS3)c1`, the inhibition (at 20 µM) is -0.6% (inactive).
As to `COC(=O)C1=C(C)N(C)C(=O)NC1c1c(OC)ccc2ccccc12` (stereo not given), the inhibition (at 20 µM) was -0.6% (inactive).
On to `Cc1c2cc(O)c(=O)cc-2oc2cc(O)c(O)cc12`, for which the inhibition (at 20 µM) was 150% (inactive) and 61.1% (active).
Regarding `COc1ccc2cc(/C=C3\SC(=S)NC3=O)c(N3CCOCC3)nc2c1`, the inhibition (at 20 µM) was 63.1% (active).
For `Cc1ccc2c(CN3C(=O)NC(C)(c4ccc5c(c4)OCO5)C3=O)cc(=O)oc2c1` (stereo not given), the inhibition (at 20 µM) is 3.8% (inactive).
Regarding `COc1ccc(OC)c(/C=C2\N=C(c3ccccc3)OC2=O)c1`, the inhibition (at 20 µM) is 60.8% (active).
As to `CCCN1CCN(C(=O)CCn2c(=O)c3cccn3c3cccnc32)CC1`, the inhibition (at 20 µM) is 0.2% (inactive).
In the case of `O=C(O)c1ccc(/C=N/Nc2nnnn2-c2ccccc2)cc1`, where the note is “at 20 µM”, the inhibition was 2.1% (inactive).
On to `O=C(NCc1ccc2c(c1)OCO2)c1ccc(CSCc2ccccc2Cl)o1`, for which, where the note is “at 20 µM”, the inhibition was 0.4% (inactive).
With `Cc1c(NC(=O)c2ccc(Cl)s2)c(=O)n(-c2ccccc2)n1C`, under “at 20 µM”, the inhibition is 0.5% (inactive).
On to `CCCn1cnc2scc(-c3ccc(C)cc3)c2c1=O`, for which, under “at 20 µM”, the inhibition was -1.9% (inactive).
`O=[N+]([O-])c1cc(/C=N\Nc2nccs2)ccc1O`: the inhibition (at 20 µM) is 71.1% (active).
